Bioassay records (PubChem BioAssay)
Rows were chosen to be rich in hits. Some 5.4% of all compounds tested hit in one or more screens of this group.
FMDV antiviral: High Throughput Screening for Foot and Mouth Disease Virus Antivirals | FMDV antiviral cell-based qHTS | Potency, µM (top dose mostly 57.9 µM), without a hit: top-dose activity change, negative = inhibition, usual class: inhibitors | hit rate 1.2% among 410,000; calls by dose curve; tested in HEK293T cells; note: read-out not given here; nearly all actives have a fitted effect of over 45% in size
Vaccinia Venus: qHTS for Stage-Specific Inhibitors of Vaccinia Orthopoxvirus: Venus Reporter Primary qHTS; Vaccinia virus Venus reporter expression, fluorescence; Potency, µM (series often up to 36.5 µM), for inactives: top-dose activity change, negative = inhibition, most hits filed as inhibitors; hit rate 0.46% among 330,000; calls by dose curve; tested in A549 cells; note: nearly all actives have a fitted effect of over 30% in size
Sm TGR inh: qHTS Assay for the Inhibitors of Schistosoma Mansoni Peroxiredoxins; Schistosoma mansoni thioredoxin glutathione reductase (TGR), Q962Y6; purified TGR, DTNB reduction, TNB absorbance 405 nm; Potency, µM (highest dose often 114 µM), inactives show top-dose activity change, negative = inhibition, actives largely listed as inhibitors; hit rate 3% among 360,000; active = well fitted inhibition curve with a large enough effect; inconclusive = small, poorly fitted or top-dose-only effect; inactive = no such curve, though single readings can be large or run the other way; note: nearly all actives have a fitted effect of over 60% in size
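Kinetic colorimetric format: TGR-catalysed, NADPH-driven DTNB reduction monitored via TNB absorbance. Enzyme dispensed at 20 nM; compound exposure 15 min at room temperature before reaction start.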
MARV entry inh: qHTS for inhibitors of binding or entry into cells for Marburg Virus | Marburg virus pseudotyped entry inhibition, cell reporter | Potency, µM (titrated, usually from 37.8 µM), without a hit: at the top dose activity change, negative = inhibition, hits mostly inhibitors | hit rate 1.8% among 300,000; calls by dose curve; tested in HEK293 cells
Vaccinia mCherry: qHTS for Stage-Specific Inhibitors of Vaccinia Orthopoxvirus: mCherry Reporter Primary qHTS | hit rate 0.63% among 310,000 | Potency, µM (highest dose often 36.5 µM), for inactives: at the highest dose activity change, negative = inhibition, actives largely listed as inhibitors | AID 720579, 2013 | Vaccinia virus mCherry reporter infection, fluorescence; calls by dose curve; tested in A549 cells; note: nearly all actives have a fitted effect of over 35% in size
Lassa entry inh: qHTS for Inhibitors of binding or entry into cells for Lassa Virus | hit rate 1.2% among 300,000 | Lassa virus pseudotype entry inhibition, cell reporter | Potency, µM (series often up to 37.9 µM), without a hit: at the top dose activity change, negative = inhibition, hits mostly inhibitors; calls by dose curve; tested in HEK293 cells; note: nearly all actives have a fitted effect of over 50% in size
* = called active by the depositor; i = inactive; ? = inconclusive; . = no result given; ! = not confirmed by another sample; [ ] = remark or other dose. % is set by controls: 0 for no effect and ±100 for the full control effect; potency is the fitted concentration of half-maximal effect.

SMILES	FMDV antiviral	Vaccinia Venus	Sm TGR inh	MARV entry inh	Vaccinia mCherry	Lassa entry inh
O=C(NC1CCCC1)C(c1ccc(F)cc1)N(Cc1ccccc1Cl)C(=O)CCl (centres undefined)	28µM*	-18%	?	?	-10%	-15%
O=C(CC1SC(=O)N(c2ccccc2)C1=O)Nc1cccc2ccccc12 (centres undefined)	-14%	-8%	?	-12%[46.1 µM]	?	-1%
C(=N\n1cnnc1SCc1ccccc1)/c1ccco1	-20%	-10%	22µM*	11%	.	-19%
CC(=O)[O][Hg][c]1ccccc1	4.5µM*	?	.	.	20µM*	.
Cc1ccccc1NC(=O)c1ccc(CNS(=O)(=O)c2ccc3c(c2)C(C)(C)C(=O)N3C)cc1	8%	-7%	8%	.	-4%	-3%[46.1 µM]
O=C1C(Cl)=C(NCC2CCCO2)C(=O)N1C1CCCCC1 (centres undefined)	-9%	.	-19%	1%	.	5%
Cc1cc2c(n1-c1ccc(C(=O)NCCc3ccc(Cl)cc3)cc1)CCC(C)C2 (centres undefined)	-23%	-4%	-11%	.	-7%	-16%[46.1 µM]
O=C(CCl)Nc1ccc(-c2ccccc2)cc1	22µM*	.	4.5µM*	?	.	10µM*
O=C(CCl)Nc1cn(-c2ccccc2)nc1-c1ccccc1	20µM*	.	18µM*	16µM*	.	4.1µM*
C=CC[C@@H]1C=CC(ON=CC[C@@H]2C=C[C@@H](OC(C)=O)[C@@H](COC(C)=O)O2)[C@H](CO)O1 (some centres undefined)	.	.	.	4%[14.2 µM]	.	.
O=C(CCl)Nc1ccc(N=Nc2ccccc2)cc1	-12%	.	40µM*	?	.	?
O=C(NCCCc1nc2ccccc2n1CCOc1ccccc1)C1CCCCC1	.	-11%	.	.	16%	.
COc1cc(C2C(=O)N(C3CCCCC3)CC(=O)N2Cc2ccc(C)cc2)ccc1OC(C)C (centres undefined)	-17%	-10%	-1%	.	-12%	?
COc1ccc(-n2nnnc2C2CCN(S(=O)(=O)c3cccc(C(F)(F)F)c3)CC2)cc1	1%	-16%	2%	11%[46.1 µM]	-19%	2%[46.1 µM]
COc1ccccc1OCc1nc(C#N)c(NCc2ccco2)o1	7%	-1%	40µM*	-28%	-19%	5%
COc1cc2ncnc(NCc3ccco3)c2cc1OC	-26%	.	.	.	.	.
NS(=O)(=O)c1ccc(N/N=C2/CCCCC2C2CCCCC2)c([N+](=O)[O-])c1 (centres undefined)	?	16µM*	-4%	?	20µM*	?
CN(CC(=O)Nc1cccc(F)c1)S(=O)(=O)c1ccc2c(c1)n(C)c(=O)c(=O)n2C	10%	-9%	-2%	0%[46.1 µM]	-9%	20%[46.1 µM]
COc1ccccc1N1C(=O)NC(=O)/C(=C/c2ccc([N+](=O)[O-])s2)C1=O	?	13%	5.6µM*	-27%	-6%	-2%
CC(OCCN1CCCC1)(c1ccc(F)cc1)c1ccc(F)cc1	?	-20%	0%	?	-27%	2µM*
CCN1C(=O)[C@H]2[C@@H](c3ccc(-c4ccc(C(C)=O)cc4)c(OC)c3)N3CCCC[C@@]3(C(=O)OC)[C@H]2C1=O	-20%	-26%	.	.	i	.
O=C(CS(=O)(=O)c1ccccc1)Nc1ncc([N+](=O)[O-])s1	26%	-13%	?	1%[46.1 µM]	-12%	2%
O=C(O)c1cc([N+](=O)[O-])c(Sc2nc3ccccc3[nH]2)c([N+](=O)[O-])c1	-7%	.	1.8µM*	.	.	.
Cn1nc([N+](=O)[O-])c(C(C#N)c2ccccn2)c(Cl)c1=O (centres undefined)	32µM*	.	4.5µM*	.	.	.
CCc1ccc(C(=O)c2cn(CC(=O)Nc3cc(OC)ccc3OC)c3ccc(Cl)cc3c2=O)cc1	-20%	2%	-5%	-21%[46.1 µM]	-3%	18%[46.1 µM]
SMILES	FMDV antiviral	Vaccinia Venus	Sm TGR inh	MARV entry inh	Vaccinia mCherry	Lassa entry inh
CC(C)Oc1cccc(C(=O)NC(=S)Nc2cccc(C(F)(F)F)c2)c1	-19%	-11%	0%	?	.	?
CC(=O)c1ccc(NC(=O)c2ccc3c(=O)n4c(nc3c2)CCCCC4)cc1	?	.	-14%	.	.	.
OCc1ccc(-c2nn(Cc3ccccc3)c3ccccc23)o1	-1%	-23%	?	2.6µM*	-25%	2.9µM*
COc1ccc(CC(=O)N2CCN(C(=O)Cc3ccc(OC)cc3)CC2)cc1	4%	-8%	-8%	-2%[46.1 µM]	i	-26%
COc1ccc(N2C(=O)NC(=O)/C(=C/c3ccc([N+](=O)[O-])s3)C2=O)cc1	?	.	7.1µM*	.	.	.
Cn1ncc(C(=O)N2CCN(c3ccc(F)cc3)CC2)c1C1CCN(C(=O)OC(C)(C)C)CC1	3%	-8%	-1%	.	-10%	?
Cc1ccc(-c2c(C)c(-c3ccc(F)cc3)nc(N)c2C#N)o1	0%	-14%	28µM*	?	.	0%
CCOc1ccc(-c2csc(/C(C#N)=C\c3ccc(O)c([N+](=O)[O-])c3)n2)cc1	22µM*	-17%	-20%	?	-4%	?
Cc1ccc(NC(=O)CSc2nc3ccc(NC(=O)c4cccc(Cl)c4)cc3s2)c(C)c1	-11%	-10%	-7%	2%[46.1 µM]	-8%	-5%[46.1 µM]
COc1ccc(OC)c(C2CC(=O)N3CN(c4cccc(Cl)c4)CSC3=C2C#N)c1 (centres undefined)	0%	-10%	50µM*	5%	i	.
O=C(Nc1cc(Cl)cc2c1-c1ccc(Cl)cc1C2O)C(Cl)Cl (centres undefined)	-23%	-26%	.	?	-26%	13µM*
N#Cc1nc(COc2ccccc2Cl)oc1NCc1cccnc1	-7%	.	7.1µM*	2%	.	0%
Cc1ccc(OCc2nc(C#N)c(NCc3ccco3)o2)cc1	12%	-14%	?	3%	-18%	-26%
Cn1c(-c2cccc(Br)c2)cnc1NCc1cccc(F)c1	-13%	-17%	8%	?	-12%	-16%[46.1 µM]
COC(COC(N)=O)C1=C(N2CC2)C(=O)C(C)=C(N2CC2)C1=O (centres undefined)	-1%	2.8µM*	.	?	?	1.3µM*
O=C(NCC1CCCO1)NC1(C(F)(F)F)Oc2ccccc2O1 (centres undefined)	-8%	-20%	?	?	-28%	-5%
CN(C)CCN(C(=O)c1ccc(N2C(=O)CCC2=O)cc1)c1nc2cc3c(cc2s1)OCO3	-8%	0%	20µM*	2%[46.1 µM]	-19%	0%
O=C(Nc1ccc2c(c1)OCCO2)NC12CC3CC(CC(C3)C1)C2	37%	.	-6%	?	.	-12%
CCOc1ccc(S(=O)(=O)N2CCC(N3CCN(Cc4ccc(C)cc4)C(=O)C3=O)CC2)cc1	-15%	-18%	0%	.	-27%	4%[46.1 µM]
